Data published in the supplement of paper PMC6555819.

Experiments:
Assay in all cases: PBM binding z-score (relative to random genomic background probes); higher = stronger binding; sequences stand for … in GC…GCGATTGACAGCGTAGAATGAAGG
[1] = system: FXR:RXRa (NR concentration 270 nM, RXRa partner concentration 90 nM)
Procedure, shortened: (§1)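 For binding z-scores, the reference was random background probes on custom Agilent 4×180K protein-binding microarrays. These arrays were incubated 1 h with ligand-free nuclear receptor dimers in PBS pH 7.4, 2% milk, 0.02% Triton X-100, 1 mM DTT, 0.2 mg/mL BSA and 0.4 mg/ml salmon testes DNA. Fluorescence was scanned after antibody detection of each partner (one per run) and regression-normalized.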

[2] = system: LXRa:RXRa (NR concentration 270 nM, RXRa partner concentration 90 nM)
Procedure, shortened: as §1

[3] = system: LXRa homodimer (NR concentration 270 nM)
Procedure, shortened: as §1

[4] = system: LXRb:RXRa (NR concentration 270 nM, RXRa partner concentration 90 nM)
Procedure, shortened: as §1

[5] = system: LXRb homodimer (NR concentration 270 nM)
Procedure, shortened: as §1

[6] = system: PPARa:RXRa (NR concentration 270 nM, RXRa partner concentration 90 nM)
Procedure, shortened: as §1

[7] = system: PPARg:RXRa (NR concentration 180 nM, RXRa partner concentration 90 nM)
Procedure, shortened: as §1

[8] = system: PPARg:RXRa 270nM:90nM, anti-RXR (NR concentration 270 nM, RXRa partner concentration 90 nM)
Procedure, shortened: as §1

[9] = system: PPARg:RXRa 30nM:10nM, anti-RXR (NR concentration 30 nM, RXRa partner concentration 10 nM)
Procedure, shortened: as §1

[10] = system: PPARg:RXRa 90nM:30nM, anti-RXR (NR concentration 90 nM, RXRa partner concentration 30 nM)
Procedure, shortened: as §1

[11] = system: PPARg:RXRa DBDmut IVT, anti-RXR (DBD mutation: RXRa K156A/R161A, NR concentration 270 nM, RXRa partner concentration 90 nM)
Procedure, shortened: as §1

[12] = system: PPARg:RXRa IVT, anti-PPARg (NR concentration 270 nM, RXRa partner concentration 90 nM)
Procedure, shortened: as §1

[13] = system: PPARg DBDmut:RXRa IVT, anti-PPARg (DBD mutation: PPARg1 K132A/R137A, NR concentration 270 nM, RXRa partner concentration 90 nM)
Procedure, shortened: as §1

[14] = system: PPARg DBDmut IVT, anti-PPARg (DBD mutation: PPARg1 K132A/R137A, NR concentration 270 nM)
Procedure, shortened: as §1

[15] = system: PPARg homodimer (NR concentration 180 nM)
Procedure, shortened: as §1

[16] = system: PXR:RXRa (NR concentration 270 nM, RXRa partner concentration 90 nM)
Procedure, shortened: as §1

[17] = system: PXR homodimer (NR concentration 270 nM)
Procedure, shortened: as §1

[18] = system: RARa:RXR (NR concentration 270 nM, RXRa partner concentration 90 nM)
Procedure, shortened: as §1

[19] = system: RARa homodimer (NR concentration 270 nM)
Procedure, shortened: as §1

[20] = system: RARb:RXRa (NR concentration 270 nM, RXRa partner concentration 90 nM)
Procedure, shortened: as §1

Sequence	PBM binding z-score [1]	PBM binding z-score [2]	PBM binding z-score [3]	PBM binding z-score [4]	PBM binding z-score [5]	PBM binding z-score [6]	PBM binding z-score [7]	PBM binding z-score [8]	PBM binding z-score [9]	PBM binding z-score [10]	PBM binding z-score [11]	PBM binding z-score [12]	PBM binding z-score [13]	PBM binding z-score [14]	PBM binding z-score [15]	PBM binding z-score [16]	PBM binding z-score [17]	PBM binding z-score [18]	PBM binding z-score [19]	PBM binding z-score [20]
CGTCCAAGGTCAGCAGGTCAGTAAAAGCGACGTG	5.97	4.07	0.614	3.22	-0.235	4.9	3.97	4.43	1.37	2.87	2.72	3.62	0.159	-0.726	3.33	3.43	0.607	4.46	0.549	5.51
GGAACGAGGGCATTCGAGGTGATAGCATGGCGAT	1.32	3.38	-0.432	0.556	-0.578	2	1.28	0.75	0.0745	0.494	3.12	2.76	0.0817	-0.391	0.378	2.36	0.0978	1.4	-0.289	1.97
TAGCCTAGGTCATGCGGGCCAGTTTAGTGTCGGC	3.92	3.15	0.212	1.71	-0.269	3.27	1.32	2.02	-0.211	1.01	2.01	2.55	-0.215	-0.754	0.303	1.59	-0.464	2.22	-0.83	3.45
TTACCAGGGTGAGCTGAGGTCGTTGATCCAACTC	1.3	1.44	-0.264	0.797	-1.42	1.87	0.186	1.08	-0.0751	0.766	0.596	1.4	-1.02	-0.726	0.323	5.42	0.925	2.13	-0.657	1.24
ACTCGGAGGACAAAGGTTAGAGCTACGCCAGTGA	0.928	1.08	0.0666	0.618	-0.716	2.93	4.75	5.11	3.29	5.35	0.161	1.72	-0.577	-0.0683	1.1	0.7	0.168	1.46	0.397	2.23
GCTGCTACGTCAGGTTGGTCAGCTAACGGGTACG	-0.416	-0.646	-0.592	-0.968	-0.619	-0.713	-0.0701	-0.954	-0.756	-0.888	-0.264	-0.651	-0.712	-1.19	-0.583	-0.691	-0.732	-0.51	-1.16	-0.154
GAATATAGGTAATACAAGGTGAAAGTCCGATTGT	1.61	2.61	0.76	1.01	0.0272	2.77	3.39	3	0.987	2	6.67	6.08	2.27	1.21	1.32	0.776	0.722	1.33	1.55	0.909
TCTTGTAGATCAACAGGAGGTTAAGAAGGATCGA	0.614	0.955	0.0858	0.854	-0.55	1.34	0.000249	1.23	2.58	1.73	1.57	0.719	0.516	0.84	-0.0308	0.778	-0.0185	0.915	-0.325	0.474
TCTTGTAGATCAAGCAGGTTAAGACAGCCTGAGT	0.233	0.271	-0.132	0.33	-0.3	0.76	0.0477	1.3	2.29	1.76	1.59	0.85	0.703	0.0402	-0.449	0.414	0.135	0.668	-0.0996	0.151
CCTATGAGTTGACCATAAGGGCAACCGAAGCTCG	0.925	0.669	-0.0503	0.247	0.184	0.685	0.512	0.342	-0.144	-0.218	-0.0484	0.26	-0.849	-0.386	1.05	1.1	0.421	1.51	0.579	1.72
CTACCAAGGTGAACGAGGTCGTTGATTACTATTC	1.79	1.81	0.142	2.09	-0.207	2.82	1.45	1.48	0.4	0.896	2.17	2.89	0.126	-0.713	0.838	3.54	2.67	2.7	0.278	2.3
CGTCCAAGGTCAGCAGGTCAGTGAAAGCGACGTG	5.62	4	0.313	3.11	-0.277	4.76	4.12	4.39	0.905	2.91	2.94	3.8	0.0823	-0.0279	3.81	3.7	0.523	4.76	0.465	5.34
GCATATAGGTAATACAATGTGAAAGTCCGATTGT	0.12	-0.102	0.125	-0.0369	-0.0471	0.701	1.29	0.561	0.448	0.672	4.03	2.5	1.42	1.13	0.581	0.112	0.544	0.557	0.819	0.0649
CGAACGAGGGCATGATTTGATAGCAAATGCCGAT	0.047	-0.148	-0.301	-0.0288	-0.66	0.783	0.992	0.441	0.141	0.0789	2.59	1.81	-0.0165	-0.269	-0.834	0.0992	-0.377	0.0639	-0.507	1.78
CGTCCAAGGTCATAGGAGGTCAGTGAAGACAGAT	7.58	7.44	4.4	5.99	1.01	5.84	5.77	5.68	2.12	4.17	3.11	4.48	0.77	-0.116	3.31	6.64	4.38	5.77	1.77	5.4
TGAATGAGGTTATAAGATCAAGGAACGTTGCAAA	1.48	1.44	-0.207	0.961	0.00759	3.01	1.79	2.39	1.08	1.89	1.04	1.84	0.592	0.326	0.811	0.776	-0.0343	1.37	0.338	1.18
ATGCCAAGGTGATCGTGAGGTCGTTGATACTAAC	1.44	0.89	0.206	0.945	-0.844	1.55	0.467	0.399	-0.303	0.00157	0.413	1.05	0.0542	-0.951	0.442	2.75	1.03	2.28	-0.38	1.32
GGAACGAGGGCAAGGTTGATAGCATCTGTCGACG	0.705	0.414	-0.458	0.32	-0.386	2.82	4.49	5.17	3.62	4.91	3.31	3.93	0.295	-0.611	0.79	0.705	-0.0103	0.822	0.206	2.52
ACTGTTAGTTGACTTAGGGCAACCGATACGACGC	0.539	0.575	0.206	0.367	1.15	0.0221	0.731	0.221	0.105	-0.111	0.0464	0.607	0.909	0.844	0.977	0.277	0.341	0.582	0.354	1.04
CCTAGCAGCCCAGGGTCACTCAAGCATTTCGCTT	2.06	1.93	-0.213	2.17	-0.762	2.99	0.0606	0.885	-0.586	0.325	-0.614	0.169	-1.11	-1.49	1.2	2.56	0.192	3.27	0.00809	2.4
CCTGCTAGGTCATGGTTAGCTAATCTACAGTATG	3.74	2.32	-0.0293	1.71	-0.265	3.76	2.65	3.06	0.508	2.06	4.51	3.71	1.31	0.491	3.42	1.38	-0.137	2.44	-0.015	3.65
ACAGACAGGTGATGAAGGTAACTCAGGCTATCAT	-0.17	-0.295	-0.208	-0.204	-0.527	0.152	0.816	-0.0244	-0.0108	-0.132	0.422	0.692	0.619	0.238	0.146	-0.153	0.282	0.117	0.425	0.236
TATTGTAGATCAATAGAGGTTAAGAAAGTGCGCT	0.833	3.7	0.984	1.79	0.902	1.97	0.757	0.86	0.535	0.718	0.44	1.78	1.72	1.55	0.993	3.04	0.513	1.71	1.1	0.903
ACAAGTTGGTCAGCTGAGGTCACACACAATTCGG	3.12	3.24	2.34	3.77	0.506	3.78	2.28	2.38	0.435	1.74	1.87	2.89	0.789	1.03	2.69	5.44	2	4.44	1.01	3.65
ACTATTAGTTGAGACGAGGGAAACCGATAGGTTG	0.194	0.0182	-0.36	-0.399	-0.0748	-0.349	0.531	-0.165	0.215	0.291	0.0625	-0.339	0.706	0.394	0.465	-0.464	-0.0777	0.0368	0.655	-0.193
TCGCCTAGGTCATTCAGGGGCCAGTATAGAAAGC	4.82	3.45	0.443	3.13	0.742	3.8	1.91	2.45	2.3	2.02	2.54	2.19	-0.243	-0.908	1.82	2.3	-0.0121	3.36	-0.254	3.96
AGAATGAGGTTACCAAAGATCAGGGGAACGCTTG	1.87	6	-0.402	3.15	-0.39	3.44	2.74	2.72	1.04	2	3.68	3.55	0.871	0.161	0.699	1.59	-0.0783	2.04	0.232	2.18
TCATATAGGTAAAGGTGATAGTCGAACGATATGA	0.212	0.601	-0.19	0.539	-0.129	2.02	2.72	3.48	3.92	3.51	3.45	3.38	1.17	1.36	0.694	0.398	0.262	0.569	0.68	1.09
